These results are taken from PubChem BioAssay (NCATS).

Structures are written as SMILES. Several values for one entry are separate records, joined by “and”; a condition that tells them apart may be missing. Identical values can stand only once. Inconclusive results are not listed. The source holds several records for some structures; these can differ, active in one and inactive in another. Activity calls are given as the source filed them. Unless noted, calls come from the whole dose curve.

Experiment [1] has as its target Peroxisome proliferator-activated receptor gamma (Homo sapiens) (UniProt P37231). Description: qHTS assay for small molecule antagonists of peroxisome proliferator-activated receptor gamma signaling (AID 588537; active = well fitted inhibition curve with a large enough effect in the signal ratio, with a control signal flat, not every such curve was filed as active; the % refers to the signal ratio;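 note: reporter cells co-stimulated with 50 nM rosiglitazone agonist during compound treatment; % of control where 0% means no effect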). The method in brief: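 Antagonist-mode β-lactamase reporter screen run as a titration series. HEK293 PPARγ-UAS-bla cells are stimulated with rosiglitazone (50 nM final) for 16 h, then CCF4 is read at 460/530 nm. Data are scaled between DMSO and rosiglitazone and fitted to the Hill equation.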

Experiment [2] addresses Vitamin D3 receptor (Homo sapiens) (UniProt P11473). Briefly: qHTS assay for small molecule antagonists of vitamin D receptor signaling (AID 588541).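 Note: receptor activated by calcitriol during compound treatment; series mostly up to about 77 µM; % is set by controls: 0 for no effect and ±100 for the full control effect.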 The procedure, abridged:
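Antagonist-mode beta-lactamase reporter assay: HEK293T VDR-UAS-bla cells were exposed to titrated compound alongside 1-alpha,25-dihydroxyvitamin D3 at 3 nM final for 16 h. Values were normalized to the 50 nM agonist control and DMSO basal, with IC50 and efficacy from Hill equation fits.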

Experiment [3] shares this target. Briefly: qHTS assay for small molecule agonists of vitamin D receptor signaling (AID 588543).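 Note: 0% = DMSO basal and 100% = reference agonist control.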 The method in brief: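 Reporter cells (HEK293T, VDR-UAS-bla) were seeded in medium with 2% charcoal-stripped serum and incubated 5 h, then compounds in concentration series were added for 16 h at 37 °C. Stimulation was scaled between DMSO basal and 50 nM 1α,25-dihydroxyvitamin D3.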

The target of experiment [4] is Thyroid hormone receptor beta (Homo sapiens) (UniProt P10828). Briefly: qHTS assay for small molecule agonists of thyroid hormone receptor beta signaling (AID 588545).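 Note: 0% = DMSO only and 100% = 10 nM T3.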 The procedure, abridged: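 TR-UAS-bla GripTite HEK 293 cells (2500/well, medium with 2% charcoal/dextran FBS) were treated in agonist mode for 18 h at 37 C, titrated. Beta-lactamase was read by CCF4 ratio after 2 h; normalized to 10 nM T3 (100%) and DMSO, Hill-fitted for EC50 and efficacy.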

Experiment [5] can be described thus: qHTS assay for small molecule antagonists of retinoid X receptor alpha signaling (AID 588546; active = well fitted inhibition curve with a large enough effect in the signal ratio, with a control signal flat, not every such curve was filed as active; the % refers to the signal ratio;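 note: cells stimulated with 9-cis-retinoic acid as agonist; % is set by controls: 0 for no effect and ±100 for the full control effect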). The following applies: HEK293T RXRa-UAS-bla, beta-lactamase ratio, antagonist mode; measured here: W530 green channel, cytotoxicity proxy. The procedure, abridged: (§1)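 Beta-lactamase reporter inhibition, read as CCF4 fluorescence ratio (ex 405, em 460/530 nm) after 2 h at RT. HEK293T UAS-bla cells, 2500/well, were stimulated with 9-cis-RA at 500 or 100 nM final alongside test compound for 18 h at 37 C.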
For orientation: qHTS replaces the single test concentration by a dilution series.

Experiment [6] deals with Retinoic acid receptor RXR-alpha (Homo sapiens) (UniProt P19793). The description is as above. The following applies: HEK293T RXRa-UAS-bla, beta-lactamase ratio, antagonist mode. The method in brief: as §1
The target in experiment [7] is Thyroid hormone receptor beta (Homo sapiens) (UniProt P10828). Briefly: qHTS assay for small molecule antagonists of thyroid hormone receptor beta signaling (AID 588547; active = well fitted inhibition curve with a large enough effect in the signal ratio, with a control signal flat, not every such curve was filed as active; the % refers to the signal ratio;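 note: cells stimulated with 0.4 nM T3 agonist during compound exposure; series mostly up to about 77 µM; % is set by controls: 0 for no effect and ±100 for the full control effect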). The following applies: TR-UAS-bla HEK293, beta-lactamase ratio, antagonist mode, 18 h. The method in brief: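 Inhibition of T3-driven (0.4nM final) beta-lactamase reporter activity was measured over 0.59 nM to 92 uM compound after 18 h at 37 C. The cells were GripTite HEK293 TR-UAS-bla in charcoal/dextran-stripped serum, with CCF4 ratio read-out and IC50 from Hill fits.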

The nature of experiment [8]: qHTS assay for small molecule agonists of the antioxidant response element (ARE) signaling pathway (AID 651741; active = well fitted activation curve with a large enough effect in the signal ratio; the % refers to the signal ratio; note: potency is the fitted concentration of half-maximal effect; for activation: % of control where 0% means no effect). The procedure, abridged: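 Beta-lactamase reporter under ARE control in HepG2 cells, 2,000 per well, was induced by 16 h compound treatment at 37 C. Read-out was fluorescence from LiveBLAzer B/G FRET substrate after 2 h at room temperature.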
The nature of experiment [9]: qHTS assay for small molecule activators of the p53 signaling pathway (AID 651743; active = well fitted activation curve with a large enough effect in the signal ratio, not every such curve was filed as active; the % refers to the signal ratio; note: series mostly up to about 92 µM; % of control where 0% means no effect). The following applies: HCT-116 p53RE-bla, beta-lactamase FRET ratio, 16 h; activation: stronger effect = higher value. The procedure, abridged:
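After 16 hours compound treatment at 37 C, HCT-116 cells stably expressing p53RE-driven beta-lactamase were loaded with LiveBLAzer B/G FRET substrate for 2 hours at room temperature. Fluorescence intensity served as the p53 activation read-out.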

A short description of experiment [10]: qHTS assay for small molecule activators of the nuclear factor-kappa B (NF-kB) signaling pathway (AID 651749; active = well fitted activation curve with a large enough effect in the signal ratio; the % refers to the signal ratio; note: series mostly up to about 77 µM; % of control where 0% means no effect). The note with it: NF-kB-bla ME-180 cells, beta-lactamase FRET ratio, 16 h; activation: stronger effect = higher value. The method in brief: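 Activation measured after 16 hr compound treatment at 37C, 5% CO2, of 2,000 ME-180 cells/well stably expressing an NF-kB response element–driven beta-lactamase reporter, via FRET-disruption fluorescence.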

Experiment [11] in a line: qHTS assay for small molecule disruptors of the mitochondrial membrane potential - 5 hr assay (AID 651755). Note: % is set by controls: 0 for no effect and ±100 for the full control effect; nearly all actives have a fitted effect of over 40% in size. The method in brief:
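Membrane-potential dye readout: red aggregate (540 ex/590 em) versus green monomer (490 ex/535 em) fluorescence after 30 min dye loading, following 5 hr compound exposure at 37C of overnight-plated HepG2 cells.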

Experiment [12] concerns the target Tumor necrosis factor (Homo sapiens) (UniProt P01375). Briefly: qHTS assay to identify small molecules that stimulate Tumor Necrosis Factor-alpha (TNF-alpha) secretion (AID 651757; active = well fitted curve in the direction sought with a large enough effect in the signal ratio; the % refers to the signal ratio; note: 0% is about no effect). The method in brief:
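Secreted TNF-alpha quantified by TR-FRET sandwich of two labeled anti-TNF-alpha antibodies, incubated 3 hr at room temperature. Preceded by 17 hr, 37 C compound treatment of THP-1 cells at 3000 cells/well.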

The target in experiment [13] is Peroxisome proliferator-activated receptor alpha (Homo sapiens) (UniProt Q07869). Description: qHTS assay for small molecule agonists of the peroxisome proliferator-activated receptor alpha (PPARalpha) signaling pathway (AID 651778; active = well fitted curve in the direction sought with a large enough effect; an effect the other way counts as inactive or inconclusive; note: % of control where 0% means no effect). The note with it: PathHunter PPARalpha complementation, chemiluminescence, 6 h; stronger effect = higher value. The procedure, abridged: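 Chemiluminescence from complemented enzyme reported PPARalpha activation in cells after 6 hr of compound treatment at 37 C. The detection reagent was incubated for 60 min at room temperature, and compounds were scored as agonists.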

Experiment [14] is described as follows: qHTS assay for small molecule agonists of the antioxidant response element (ARE) signaling pathway measured by Nrf2-dependant transcriptional activity (AID 720636; active = well fitted curve in the direction sought with a large enough effect in the repeat runs; an effect the other way counts as inactive or inconclusive;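 note: HepG2 cells with an ARE-driven luciferase reporter; % of control where 0% means no effect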). The procedure, abridged:
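Attachment 6 hr at 37 C, then compound versus DMSO vehicle for 16 hr in ARE-luc HepG2 cells (1% dialyzed FBS); luminescence recorded 30 min after ONE-Glo addition at room temperature.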

Experiment [15] is described as follows: qHTS assay for small molecule antagonists of the retinoid-related orphan receptor gamma (ROR-gamma) signaling pathway - cell viability counter screen (AID 720652; active = well fitted curve in the direction sought with a large enough effect in the repeat runs; an effect the other way counts as inactive or inconclusive;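 note: CHO reporter cells with doxycycline-induced ROR-gamma expression; series mostly up to about 92 µM; compound exposure lasted 16 hr before ATP read; % is set by controls: 0 for no effect and ±100 for the full control effect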). The procedure, abridged:
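Cytotoxicity counter screen: intracellular ATP (CellTiter-Glo luminescence) measured in the doxycycline-induced CHO RORE-luciferase reporter line after 16 hr compound exposure at 37 C, 5% CO2.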

Experiment [16] can be described thus: qHTS assay for cell viability of HEK293 cells (AID 743288; active = well fitted curve in the direction sought with a large enough effect; an effect the other way counts as inactive or inconclusive; note: % is set by controls: 0 for no effect and ±100 for the full control effect; nearly all actives have a fitted effect of over 50% in size). The following applies: ATP luminescence (CellTiter-Glo), 18 h; max response: stronger effect = lower value. The procedure, abridged: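 Viable-cell counts were inferred from luciferase-based ATP content in HEK293 cells seeded at 2,000/well, pre-incubated ≥5 h, then dosed with DMSO-solubilised compounds for 18 h at 37 C.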

Experiment [17] can be described thus: qHTS assay for cell viability of the p53RE-bla HCT-116 cell line (AID 743292; active = well fitted curve in the direction sought with a large enough effect; an effect the other way counts as inactive or inconclusive; note: % is set by controls: 0 for no effect and ±100 for the full control effect; nearly all actives have a fitted effect of over 55% in size). The method in brief:
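Compound-exposed HCT-116 (p53RE-bla) cells, 4,000 per well, were kept 16 h at 37 C following a 5 h preincubation. Cell number was estimated from total ATP by CellTiter-Glo luminescence read after 30 min at room temperature.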

Experiment [18] can be described thus: qHTS for Inhibitors of the Functional Ribonucleoprotein Complex (vRNP) of Lassa (LASV) Arenavirus: LASV Primary Screen - GLuc reporter signal (AID 1347082; calls by dose curve; tested in HEK293 reporter line; note: series mostly up to about 57 µM; % is set by controls: 0 for no effect and ±100 for the full control effect; nearly all actives have a fitted effect of over 60% in size).
A short description of experiment [19]: qHTS for Inhibitors of the Functional Ribonucleoprotein Complex (vRNP) of Lassa (LASV) Arenavirus: Viability assay - alamar blue signal for LASV Primary Screen (AID 1347083; calls by dose curve; tested in HEK293 reporter line; note: series mostly up to about 57 µM; % is set by controls: 0 for no effect and ±100 for the full control effect; nearly all actives have a fitted effect of over 80% in size).
A short description of experiment [20]: qHTS for Inhibitors of the Functional Ribonucleoprotein Complex (vRNP) of Lymphocytic Choriomeningitis Arenaviruses (LCMV): Viability assay - alamar blue signal for LCMV Primary Screen (AID 1347085; calls by dose curve; tested in HEK293 reporter line; note: series mostly up to about 57 µM; % is set by controls: 0 for no effect and ±100 for the full control effect; nearly all actives have a fitted effect of over 80% in size).
Experiment [21] deals with Nucleoprotein (Lymphocytic choriomeningitis virus (strain Armstrong)) (UniProt P09992). Briefly: qHTS for Inhibitors of the Functional Ribonucleoprotein Complex (vRNP) of Lymphocytic Choriomeningitis Arenaviruses (LCMV): LCMV Primary Screen - GLuc reporter signal (AID 1347086). Note: series mostly up to about 57 µM; % is set by controls: 0 for no effect and ±100 for the full control effect; nearly all actives have a fitted effect of over 70% in size.
Nucleoprotein (Lymphocytic choriomeningitis virus (strain Armstrong)), sequence (P09992 whole entry, looked up): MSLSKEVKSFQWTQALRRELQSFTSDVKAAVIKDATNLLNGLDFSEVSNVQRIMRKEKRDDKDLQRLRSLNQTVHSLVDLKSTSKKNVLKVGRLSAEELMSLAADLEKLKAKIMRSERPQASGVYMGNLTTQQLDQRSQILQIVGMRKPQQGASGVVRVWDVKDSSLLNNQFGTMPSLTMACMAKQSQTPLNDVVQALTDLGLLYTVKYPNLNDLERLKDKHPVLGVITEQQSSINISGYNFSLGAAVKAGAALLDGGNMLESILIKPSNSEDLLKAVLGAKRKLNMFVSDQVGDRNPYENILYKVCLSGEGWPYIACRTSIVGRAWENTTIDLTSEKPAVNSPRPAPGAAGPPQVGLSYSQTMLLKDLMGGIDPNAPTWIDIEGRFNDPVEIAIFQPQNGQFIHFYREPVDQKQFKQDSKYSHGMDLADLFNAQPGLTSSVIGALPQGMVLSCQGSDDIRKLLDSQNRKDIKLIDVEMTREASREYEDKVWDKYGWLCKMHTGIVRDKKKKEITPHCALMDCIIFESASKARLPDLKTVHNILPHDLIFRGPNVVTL

Vitamin D3 receptor (Homo sapiens), sequence (P11473 whole entry, looked up): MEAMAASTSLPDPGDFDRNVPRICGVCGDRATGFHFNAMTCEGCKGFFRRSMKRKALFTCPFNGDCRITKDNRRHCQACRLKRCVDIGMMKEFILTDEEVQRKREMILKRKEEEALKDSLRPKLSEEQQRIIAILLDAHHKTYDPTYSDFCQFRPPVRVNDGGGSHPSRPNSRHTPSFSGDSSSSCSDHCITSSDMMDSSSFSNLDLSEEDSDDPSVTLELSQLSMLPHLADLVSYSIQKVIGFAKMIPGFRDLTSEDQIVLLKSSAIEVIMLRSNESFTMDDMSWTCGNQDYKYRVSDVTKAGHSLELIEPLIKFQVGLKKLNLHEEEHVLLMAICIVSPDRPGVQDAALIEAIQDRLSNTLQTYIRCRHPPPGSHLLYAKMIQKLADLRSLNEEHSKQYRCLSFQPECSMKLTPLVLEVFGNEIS
Thyroid hormone receptor beta (Homo sapiens), sequence (P10828 whole entry, looked up): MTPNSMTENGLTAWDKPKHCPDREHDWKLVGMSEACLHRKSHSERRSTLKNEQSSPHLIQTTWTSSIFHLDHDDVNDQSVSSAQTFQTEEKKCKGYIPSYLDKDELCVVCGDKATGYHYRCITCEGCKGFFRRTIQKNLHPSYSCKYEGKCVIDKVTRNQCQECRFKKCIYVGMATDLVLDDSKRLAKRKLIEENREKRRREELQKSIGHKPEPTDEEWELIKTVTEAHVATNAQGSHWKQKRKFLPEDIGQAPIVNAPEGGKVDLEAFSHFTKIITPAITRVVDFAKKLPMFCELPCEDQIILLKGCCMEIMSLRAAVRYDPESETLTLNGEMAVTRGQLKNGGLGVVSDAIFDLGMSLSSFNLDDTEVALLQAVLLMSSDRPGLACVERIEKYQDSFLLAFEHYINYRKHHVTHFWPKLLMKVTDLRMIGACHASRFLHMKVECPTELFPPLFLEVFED
Peroxisome proliferator-activated receptor alpha (Homo sapiens), sequence (Q07869 whole entry, looked up): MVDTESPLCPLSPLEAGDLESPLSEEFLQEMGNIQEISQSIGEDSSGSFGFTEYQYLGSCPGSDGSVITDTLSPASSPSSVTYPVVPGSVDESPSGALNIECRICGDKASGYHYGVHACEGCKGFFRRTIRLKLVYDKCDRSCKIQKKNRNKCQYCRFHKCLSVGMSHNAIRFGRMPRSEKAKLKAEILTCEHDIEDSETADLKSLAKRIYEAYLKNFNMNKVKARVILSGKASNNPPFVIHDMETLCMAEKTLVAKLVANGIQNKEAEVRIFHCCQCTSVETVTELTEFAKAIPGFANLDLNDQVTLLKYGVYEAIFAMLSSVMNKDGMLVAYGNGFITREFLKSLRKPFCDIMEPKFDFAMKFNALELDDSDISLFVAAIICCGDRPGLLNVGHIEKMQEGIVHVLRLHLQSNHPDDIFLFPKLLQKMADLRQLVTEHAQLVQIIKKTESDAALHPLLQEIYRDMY
Peroxisome proliferator-activated receptor gamma (Homo sapiens), sequence (P37231 whole entry, looked up): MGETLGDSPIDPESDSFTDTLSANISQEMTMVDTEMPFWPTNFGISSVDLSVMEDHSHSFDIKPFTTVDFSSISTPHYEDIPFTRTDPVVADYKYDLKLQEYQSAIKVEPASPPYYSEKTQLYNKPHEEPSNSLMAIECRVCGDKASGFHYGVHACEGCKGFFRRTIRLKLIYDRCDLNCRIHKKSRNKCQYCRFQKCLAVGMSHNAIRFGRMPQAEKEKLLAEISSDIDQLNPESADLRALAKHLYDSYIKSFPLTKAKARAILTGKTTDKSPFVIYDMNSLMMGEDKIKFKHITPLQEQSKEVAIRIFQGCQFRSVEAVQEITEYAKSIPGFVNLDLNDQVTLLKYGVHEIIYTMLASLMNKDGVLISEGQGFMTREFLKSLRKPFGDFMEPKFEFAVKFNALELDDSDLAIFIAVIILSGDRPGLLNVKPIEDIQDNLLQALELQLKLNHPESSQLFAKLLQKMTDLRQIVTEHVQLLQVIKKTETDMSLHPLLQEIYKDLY
Tumor necrosis factor (Homo sapiens), sequence (P01375 whole entry, looked up): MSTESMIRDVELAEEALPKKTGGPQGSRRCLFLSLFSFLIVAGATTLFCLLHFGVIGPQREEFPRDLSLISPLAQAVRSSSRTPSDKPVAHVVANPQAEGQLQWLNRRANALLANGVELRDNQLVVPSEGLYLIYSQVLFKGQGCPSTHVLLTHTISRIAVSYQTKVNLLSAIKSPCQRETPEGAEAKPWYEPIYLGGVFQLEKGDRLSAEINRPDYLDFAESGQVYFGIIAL
Retinoic acid receptor RXR-alpha (Homo sapiens), sequence (P19793 whole entry, looked up): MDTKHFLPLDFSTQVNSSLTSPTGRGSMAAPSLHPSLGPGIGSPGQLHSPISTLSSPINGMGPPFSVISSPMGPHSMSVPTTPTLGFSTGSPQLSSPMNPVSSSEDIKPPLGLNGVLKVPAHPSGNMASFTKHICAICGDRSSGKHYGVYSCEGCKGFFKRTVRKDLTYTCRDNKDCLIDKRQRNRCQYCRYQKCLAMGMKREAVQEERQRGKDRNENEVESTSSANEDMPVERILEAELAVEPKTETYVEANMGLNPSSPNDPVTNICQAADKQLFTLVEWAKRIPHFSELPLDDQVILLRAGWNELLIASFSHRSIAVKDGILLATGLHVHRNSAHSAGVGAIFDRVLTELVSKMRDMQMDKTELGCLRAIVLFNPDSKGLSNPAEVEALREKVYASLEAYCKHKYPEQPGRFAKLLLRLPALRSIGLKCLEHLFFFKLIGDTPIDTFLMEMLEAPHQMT

For the molecule `c1ccc2c(c1)-c1cccc3cccc-2c13`, the Potency result in [1], in experiment [3], in [4], in experiment [11], in experiment [14] and in [18] was “inactive” each time. Further, the Potency result in experiment [19], in experiment [20] and in experiment [21] was “inactive” each time. The result in experiment [2], in [12], in [15] and in experiment [17] was inactive. The max response in experiment [5] was -3.55%; in [6] it was -2.14% (inactive); in [13], -3.35% (inactive) and -1.28% (inactive); in experiment [16], -24.1% (inactive) and 3.9% (inactive). Moreover, in experiment [7], the activity change % (negative = inhibition) is 3.57% (inactive). Moreover, the Potency entry in [8] was “inactive and 30.6 µM (active)”. Also, the activation is 5.47% (inactive) and -0.395% (inactive) in experiment [9]; 0.379% (inactive) in experiment [10].
